# In PubChem BioAssay (Tox21):
# A number with no mark means an inactive call. A call without a number means that no potency is given here. Activity calls are given as the source filed them. Unless noted, calls follow the shape of the dose curve; as a rule, active = well fitted curve in the direction sought with a large enough effect in the repeat runs; inconclusive = weak or mixed curves; inactive = no such curve, though single readings can be large; an effect the other way counts as inactive or inconclusive.
# Legend:
# [1] = qHTS assay to identify small molecule antagonists of the thyroid receptor (TR) signaling pathway - cell viability counter screen (AID 743064); also: nearly all actives have a fitted effect of over 50% in size; also: potency is read from the fitted curve at half-maximal effect
# Procedure, shortened: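 GH3.TRE-Luc rat pituitary cells dosed after 4 hr plating, co-stimulated with T3 at 1 nM final, incubated 23.5 h at 37 C. Viability measured in the same wells by CellTiter-Fluor fluorescence after 30 min further at 37 C.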
# [2] = qHTS assay to identify small molecule antagonists of the thyroid receptor (TR) signaling pathway (AID 743065); also: potency is read from the fitted curve at half-maximal effect; nearly all actives have a fitted effect of over 55% in size
# Procedure, shortened: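 Antagonism measured as loss of luciferase signal in GH3 cells stably carrying a TRE-luciferase reporter, co-treated with compound and T3 (1 nM final) for 23.5 h at 37 C. Viability was read in the same well by CellTiter-Fluor.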
# [3] = target: Estrogen receptor (Homo sapiens) (UniProt P03372); assay: qHTS assay to identify small molecule agonists of the estrogen receptor alpha (ER-alpha) signaling pathway (AID 743075; calls by dose curve; also: potency is read from the fitted curve at half-maximal effect)
# [4] = target: Aryl hydrocarbon receptor (Homo sapiens) (UniProt P35869); assay: qHTS assay to identify small molecule that activate the aryl hydrocarbon receptor (AhR) signaling pathway (AID 743085); also: nearly all actives have a fitted effect of over 15% in size; also: potency is read from the fitted curve at half-maximal effect;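 as to activation: HG2L7.5c1 human HepG2 liver cells with stably integrated DRE-driven firefly reporter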
# Procedure, shortened: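 HepG2 cells stably carrying a 20-DRE firefly luciferase reporter (HG2L7.5c1) treated with compound for 24 hr at 37C. Luciferase read by ONE-Glo luminescence, with CellTiter-Fluor viability read first.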
# [5] = qHTS assay for small molecule agonists of the antioxidant response element (ARE) signaling pathway - cell viability counter screen (AID 743203; calls by dose curve; also: nearly all actives have a fitted effect of over 55% in size; also: potency is read from the fitted curve at half-maximal effect)
# Procedure, shortened: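 Parallel cytotoxicity read-out for the ARE-bla screen: HepG2 reporter cells, 16 hrs with compounds, then CellTiter-Glo luminescence.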
# [6] = qHTS assay for small molecule activators of the heat shock response signaling pathway - cell viability counter screen (AID 743209); also: nearly all actives have a fitted effect of over 50% in size; also: potency is read from the fitted curve at half-maximal effect
# Procedure, shortened: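 To flag cytotoxic compounds, HSE-bla HeLa cells plated at 1500 cells/well were dosed for 5 h at 37 C, followed by the reporter FRET read and then CellTiter-Glo, with luminescence recorded 30 min after reagent addition.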
# [7] = tested on: thyroid hormone receptor (rat, GH3 cells); assay: qHTS assay to identify small molecule agonists of the thyroid receptor (TR) signaling pathway (AID 743066; calls by dose curve; also: potency is read from the fitted curve at half-maximal effect)
# [8] = qHTS assay to identify small molecule antagonists of the estrogen receptor alpha (ER-alpha) signaling pathway - cell viability counter screen (AID 743074; calls by dose curve; also: nearly all actives have a fitted effect of over 45% in size; also: potency is read from the fitted curve at half-maximal effect)
# [9] = qHTS assay to identify small molecule antagonists of the estrogen receptor alpha (ER-alpha) signaling pathway using the BG1 cell line - cell viability counter screen (AID 743081);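 also: compound given together with 17beta-estradiol as the ER stimulus; nearly all actives have a fitted effect of over 45% in size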; also: potency is read from the fitted curve at half-maximal effect
# [10] = qHTS assay to identify small molecule that activate the aryl hydrocarbon receptor (AhR) signaling pathway - cell viability counter screen (AID 743086); also: nearly all actives have a fitted effect of over 45% in size; also: potency is read from the fitted curve at half-maximal effect
# Procedure, shortened: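 Cytotoxicity counter screen: CellTiter-Fluor signal (30 min, 37 C) in 4000 HepG2 cells/well carrying the DRE-luciferase reporter, following 24 h compound exposure at 37 C.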
# [11] = qHTS assay to identify small molecule antagonists of the peroxisome proliferator-activated receptor gamma (PPARg) signaling pathway - cell viability counter screen (AID 743194); conditions: Potency: co-treated with 50 nM rosiglitazone unless noted; also: nearly all actives have a fitted effect of over 55% in size; also: potency is read from the fitted curve at half-maximal effect
# Procedure, shortened: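 Viability was measured as CellTiter-Glo luminescence in GeneBLAzer PPARg UAS-bla HEK293H cells. These cells had been exposed 17 h at 37 C to compounds together with rosiglitazone at 50 nM final, with the beta-lactamase readout taken in the same wells.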
# [12] = qHTS assay for small molecule agonists of the antioxidant response element (ARE) signaling pathway (AID 743202; active = well fitted activation curve with a large enough effect in the signal ratio in the repeat runs, not every such curve was filed as active; inconclusive = weak or mixed curves, or effect the other way; inactive = no such curve, though single readings can be large or run the other way; the % refers to the signal ratio; also: potency is read from the fitted curve at half-maximal effect)
# Procedure, shortened: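 Beta-lactamase reporter activity, read as fluorescence intensity, reflects ARE/Nrf2 pathway induction in HepG2 cells after 16 h compound exposure at 37 C; substrate loading was 2 h at room temperature.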
# [13] = target: Estrogen receptor (Homo sapiens) (UniProt P03372); assay: qHTS assay to identify small molecule agonists of the estrogen receptor alpha (ER-alpha) signaling pathway using the BG1 cell line (AID 743079); conditions: BG1Luc4E2 cells, ERE-luciferase agonist, 22 h; activation: at 70.3 µM (top of the series); also: nearly all actives have a fitted effect of over 20% in size
# [14] = qHTS assay to identify small molecule antagonists of the estrogen receptor alpha (ER-alpha) signaling pathway using the BG1 cell line (AID 743080; calls by dose curve;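 also: BG1 cells stimulated with 17beta-estradiol alongside compound; nearly all actives have a fitted effect of over 25% in size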; also: potency is read from the fitted curve at half-maximal effect)
# Procedure, shortened: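 Luciferase inhibition measured with ONE-Glo after 30 min at RT in BG1Luc4E2 cells given test compounds and 17beta-estradiol for 21.5 h at 37 C; CellTiter-Fluor viability read in the same wells beforehand.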
# [15] = qHTS assay to identify aromatase inhibitors - cell viability counter screen (AID 743084);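 also: cells stimulated with testosterone during compound exposure; nearly all actives have a fitted effect of over 55% in size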; also: potency is read from the fitted curve at half-maximal effect
# [16] = target: Peroxisome proliferator-activated receptor gamma (Homo sapiens) (UniProt P37231); assay: qHTS assay to identify small molecule agonists of the peroxisome proliferator-activated receptor gamma (PPARg) signaling pathway (AID 743094; active = well fitted activation curve with a large enough effect in the signal ratio in the repeat runs, not every such curve was filed as active; inconclusive = weak or mixed curves, or effect the other way; inactive = no such curve, though single readings can be large or run the other way; the % refers to the signal ratio)
# Procedure, shortened: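 Fluorescence-based beta-lactamase readout in HEK293H PPARg UAS-bla cells after 17 h compound exposure (37C) and 1 h B/G FRET substrate incubation at room temperature.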
# [17] = target: Peroxisome proliferator-activated receptor gamma (Homo sapiens) (UniProt P37231); assay: qHTS assay to identify small molecule antagonists of the peroxisome proliferator-activated receptor gamma (PPARg) signaling pathway (AID 743191; calls by dose curve; also: nearly all actives have a fitted effect of over 30% in size)
# Procedure, shortened: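 Beta-lactamase reporter under UAS control in HEK293H PPARg-bla cells; compound treatment 17 h at 37C. Read-out: fluorescence intensity after 1 h room-temperature incubation with LiveBLAzer B/G FRET substrate.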
# [18] = qHTS assay for small molecule activators of the heat shock response signaling pathway (AID 743210; active = well fitted activation curve with a large enough effect in the signal ratio in the repeat runs, with a control signal flat, not every such curve was filed as active; inconclusive = weak or mixed curves; the % refers to the signal ratio;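 also: HeLa cells with beta-lactamase reporter driven by heat shock elements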)
# Procedure, shortened: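 Fluorescence from a cleaved B/G FRET substrate (2.5 h, room temp) reports HSE-driven beta-lactamase in HeLa cells treated 5 h at 37 C with DMSO-dissolved compounds.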
# [19] = target: Estrogen receptor (Homo sapiens) (UniProt P03372); assay: qHTS assay to identify small molecule antagonists of the estrogen receptor alpha (ER-alpha) signaling pathway (AID 743069; active = well fitted curve in the direction sought with a large enough effect in the signal ratio in the repeat runs, not every such curve was filed as active; inconclusive = weak or mixed curves, or effect the other way; inactive = no such curve, though single readings can be large or run the other way; the % refers to the signal ratio)
# Procedure, shortened: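 Fluorescence intensity from a beta-lactamase FRET substrate served as the read-out. Cells: HEK293 with stably integrated ER-alpha-UAS-bla reporter. Agonist 17beta-estradiol was co-added with compounds; incubation 18 hr at 37C, substrate 2 hr at room temperature.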
# Aromatase (Homo sapiens) = Aromatase (Homo sapiens) (UniProt P11511); assay: qHTS assay to identify aromatase inhibitors (AID 743083); also: nearly all actives have a fitted effect of over 55% in size; also: potency is read from the fitted curve at half-maximal effect
# Aromatase (Homo sapiens), sequence (P11511 whole entry, looked up): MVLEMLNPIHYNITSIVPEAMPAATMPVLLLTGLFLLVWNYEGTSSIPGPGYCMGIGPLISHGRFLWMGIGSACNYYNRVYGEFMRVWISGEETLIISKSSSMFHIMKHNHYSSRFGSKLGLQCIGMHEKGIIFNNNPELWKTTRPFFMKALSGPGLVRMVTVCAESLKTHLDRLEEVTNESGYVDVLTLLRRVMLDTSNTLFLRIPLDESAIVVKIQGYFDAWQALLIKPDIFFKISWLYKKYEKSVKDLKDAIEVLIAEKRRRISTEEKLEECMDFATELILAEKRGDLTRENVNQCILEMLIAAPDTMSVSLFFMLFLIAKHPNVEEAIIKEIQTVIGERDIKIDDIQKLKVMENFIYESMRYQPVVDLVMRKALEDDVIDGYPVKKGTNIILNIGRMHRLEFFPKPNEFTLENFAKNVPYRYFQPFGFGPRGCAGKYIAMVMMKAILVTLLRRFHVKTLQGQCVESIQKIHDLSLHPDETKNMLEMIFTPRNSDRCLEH
# Estrogen receptor (Homo sapiens), sequence (P03372 whole entry, looked up): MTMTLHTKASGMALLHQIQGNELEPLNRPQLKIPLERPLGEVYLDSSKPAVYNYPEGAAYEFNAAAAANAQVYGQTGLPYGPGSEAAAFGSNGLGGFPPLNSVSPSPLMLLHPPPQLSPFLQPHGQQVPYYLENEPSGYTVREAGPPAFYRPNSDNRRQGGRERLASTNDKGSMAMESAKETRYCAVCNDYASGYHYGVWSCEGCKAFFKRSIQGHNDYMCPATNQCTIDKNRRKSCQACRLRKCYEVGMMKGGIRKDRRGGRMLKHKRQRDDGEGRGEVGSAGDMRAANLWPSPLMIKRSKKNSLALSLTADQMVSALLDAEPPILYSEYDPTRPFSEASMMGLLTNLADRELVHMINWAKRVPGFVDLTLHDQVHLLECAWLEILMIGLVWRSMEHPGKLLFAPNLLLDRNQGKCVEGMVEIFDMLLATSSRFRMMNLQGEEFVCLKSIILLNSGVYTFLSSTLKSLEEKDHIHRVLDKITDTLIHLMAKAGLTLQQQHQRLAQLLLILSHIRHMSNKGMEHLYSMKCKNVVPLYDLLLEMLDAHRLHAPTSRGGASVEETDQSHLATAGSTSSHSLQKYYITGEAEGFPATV
# Peroxisome proliferator-activated receptor gamma (Homo sapiens), sequence (P37231 whole entry, looked up): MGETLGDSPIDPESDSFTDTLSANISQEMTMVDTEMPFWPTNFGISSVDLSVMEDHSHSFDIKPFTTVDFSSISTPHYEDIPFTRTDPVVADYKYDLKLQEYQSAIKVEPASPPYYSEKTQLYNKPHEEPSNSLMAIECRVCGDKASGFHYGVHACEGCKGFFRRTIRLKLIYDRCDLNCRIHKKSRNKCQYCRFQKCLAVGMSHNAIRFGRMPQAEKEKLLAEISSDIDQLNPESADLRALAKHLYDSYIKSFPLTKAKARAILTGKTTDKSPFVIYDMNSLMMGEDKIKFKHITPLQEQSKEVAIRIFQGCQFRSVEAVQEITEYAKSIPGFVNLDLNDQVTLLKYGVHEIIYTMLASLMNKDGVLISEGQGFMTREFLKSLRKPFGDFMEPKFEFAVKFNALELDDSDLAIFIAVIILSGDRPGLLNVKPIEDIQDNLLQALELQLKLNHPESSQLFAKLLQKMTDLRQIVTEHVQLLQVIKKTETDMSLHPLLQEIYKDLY
# Aryl hydrocarbon receptor (Homo sapiens), sequence (P35869 whole entry, looked up): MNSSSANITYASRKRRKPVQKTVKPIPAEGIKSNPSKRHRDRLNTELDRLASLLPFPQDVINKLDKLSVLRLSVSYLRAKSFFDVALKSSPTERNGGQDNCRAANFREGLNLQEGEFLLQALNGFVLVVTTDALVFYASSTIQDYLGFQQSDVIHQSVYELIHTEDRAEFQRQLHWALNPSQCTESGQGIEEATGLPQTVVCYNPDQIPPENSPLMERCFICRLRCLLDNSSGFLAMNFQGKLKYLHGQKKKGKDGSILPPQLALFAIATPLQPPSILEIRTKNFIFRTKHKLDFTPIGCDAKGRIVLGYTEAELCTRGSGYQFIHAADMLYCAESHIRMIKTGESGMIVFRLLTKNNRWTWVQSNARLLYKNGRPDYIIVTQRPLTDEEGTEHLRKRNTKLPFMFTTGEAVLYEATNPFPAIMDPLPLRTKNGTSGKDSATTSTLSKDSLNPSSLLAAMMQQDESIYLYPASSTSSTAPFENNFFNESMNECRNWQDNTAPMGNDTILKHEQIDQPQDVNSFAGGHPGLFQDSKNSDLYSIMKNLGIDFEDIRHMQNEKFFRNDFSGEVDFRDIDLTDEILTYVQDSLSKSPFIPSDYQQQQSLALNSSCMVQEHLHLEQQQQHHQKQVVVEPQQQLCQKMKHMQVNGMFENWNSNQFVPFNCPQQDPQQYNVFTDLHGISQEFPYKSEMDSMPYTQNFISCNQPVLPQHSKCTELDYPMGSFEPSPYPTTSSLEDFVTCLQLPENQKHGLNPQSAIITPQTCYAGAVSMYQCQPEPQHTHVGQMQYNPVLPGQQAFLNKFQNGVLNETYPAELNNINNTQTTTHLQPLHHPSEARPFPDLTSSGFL
Compound,Potency [1],Potency [2],Potency [3],Potency [4],Potency [5],Potency [6],Potency [7],Potency [8],Potency [9],Potency [10],Potency [11],Potency [12],Potency [13],Potency [14],Potency [15],Potency [16],Potency [17],Potency [18],Potency [19],Potency (Aromatase (Homo sapiens))
CCC(OC(C)=O)C(CC(C)NC)(c1ccccc1)c1ccccc1 (stereo unspecified),19.5 µM (active),19.5 µM (active),inactive,inactive,77.6 µM (active),inactive,–,–,–,–,–,–,–,–,–,–,–,–,–,–
CCn1cc[n+](C)c1 (tested in a mixture with another compound),inactive,–,–,–,inactive,inactive,inactive,inactive,inactive,inactive,inactive,inactive,–,–,–,–,–,–,–,–
Oc1cc(Cl)cc(Cl)c1,inactive,–,inactive,inactive,inactive,–,inactive,inactive,inactive,inactive,–,–,inactive,inactive,inactive,inactive,inactive,inactive,–,–
O=C(O)CCCCCCNC1c2ccccc2CCc2ccccc21,inactive,–,inactive,–,inactive,inactive,23.7 µM (active),–,inactive,inactive,inactive,inactive,inactive,inactive,inactive,–,–,inactive,inactive,–
COc1ccc(Cc2nccc3cc(OC)c(OC)cc23)cc1OC,inactive,–,–,–,inactive,inactive,inactive,inactive,inactive,–,inactive,–,–,–,inactive,inactive,inactive,inactive,–,inactive
CC(C)=CC1C(C(=O)OC(C#N)c2cccc(Oc3ccccc3)c2)C1(C)C (stereo unspecified),inactive,–,–,inactive,inactive,inactive,inactive,–,inactive,–,inactive,inactive,–,–,inactive,inactive,inactive,–,–,inactive
Clc1ccc(C(Cl)(Cl)Cl)cc1Cl,inactive,–,inactive,26.7 µM (active),inactive,inactive,–,inactive,inactive,inactive,inactive,–,inactive,inactive,inactive,inactive,inactive,inactive,–,inactive
CCOP(=S)(OCC)Oc1cc(C)nc(N(CC)CC)n1,inactive,–,inactive,2.73 µM (active),inactive,inactive,inactive,–,inactive,inactive,inactive,–,–,34.4 µM (active),inactive,–,–,inactive,–,–
O=c1[nH]c(Cl)c(Cl)cc1Cl,inactive,–,–,–,inactive,inactive,inactive,inactive,inactive,–,inactive,–,–,–,inactive,inactive,–,inactive,–,inactive
CSC(=O)c1c(C(F)F)nc(C(F)(F)F)c(C(=O)SC)c1CC(C)C,54.2 µM (active),–,inactive,–,–,inactive,–,inactive,inactive,–,inactive,inactive,inactive,inactive,inactive,–,–,inactive,–,68.2 µM (active)
CC(O)C(=O)[O][Hg][c]1ccccc1 (stereo unspecified),0.686 µM (active),0.344 µM (active),0.692 µM [fluorescent] (active),inactive,0.686 µM (active),1.95 µM (active),–,5.49 µM (active),3.06 µM (active),4.86 µM (active),0.436 µM (active),–,–,–,1.09 µM (active),–,–,–,–,0.969 µM (active)
COC(=O)N(OC)c1ccccc1COc1ccn(-c2ccc(Cl)cc2)n1,61.1 µM (active),0.137 µM (active),0.275 µM [inconclusive] (active),inactive,43.3 µM (active),inactive,–,–,–,inactive,–,0.433 µM (active),–,0.77 µM (active),–,inactive,–,–,–,61.1 µM (active)
O=[N+]([O-])c1cc(C(F)(F)F)c(Cl)c([N+](=O)[O-])c1Nc1ncc(C(F)(F)F)cc1Cl,5.45 µM (active),2.17 µM (active),49 µM [inconclusive] (active),77 µM (active),7.7 µM (active),6.16 µM (active),–,49 µM (active),68.6 µM (active),13.7 µM (active),1.1 µM (active),–,–,–,21.7 µM (active),–,–,–,–,2.73 µM (active)
CC(=O)[O-].CC(=O)[O-].CC(=O)[O-].[Cr+3],54.3 µM (active),–,–,inactive,inactive,inactive,inactive,inactive,inactive,inactive,inactive,–,–,–,–,–,–,–,–,–
N#CC(C#N)=NNc1cccc(Cl)c1,3.44 µM (active),0.969 µM (active),–,inactive,27.3 µM (active),–,–,–,5.45 µM (active),–,0.49 µM (active),–,–,2.17 µM (active),9.69 µM (active),–,–,–,–,2.73 µM (active)
